Measurements as given in PubChem BioAssay AID1209 (Sanford-Burnham Center for Chemical Genomics, 2008).
Screen size: about 190,000 compounds; about 810 (0.43%) were called active. The sample holds actives, similar compounds and a random draw of the others, so the mix is not that of the screen. Cut-off read from the data, not from the text of the source: active = inhibition above about 50%; inactive = the rest.

Target: Mannose-6-phosphate isomerase (Homo sapiens) (UniProt P34949)
Experiment: inhibitors of human PMI, primary screen, biochemical, fluorescence intensity, coupled assay (AID 1209);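 note: plate controls were DMSO vehicle for no effect and wells lacking substrate for full effect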
Details: purified PMI enzyme, at 20 µM, stronger effect = higher value

Sequence of Mannose-6-phosphate isomerase (Homo sapiens) (P34949 whole entry, looked up): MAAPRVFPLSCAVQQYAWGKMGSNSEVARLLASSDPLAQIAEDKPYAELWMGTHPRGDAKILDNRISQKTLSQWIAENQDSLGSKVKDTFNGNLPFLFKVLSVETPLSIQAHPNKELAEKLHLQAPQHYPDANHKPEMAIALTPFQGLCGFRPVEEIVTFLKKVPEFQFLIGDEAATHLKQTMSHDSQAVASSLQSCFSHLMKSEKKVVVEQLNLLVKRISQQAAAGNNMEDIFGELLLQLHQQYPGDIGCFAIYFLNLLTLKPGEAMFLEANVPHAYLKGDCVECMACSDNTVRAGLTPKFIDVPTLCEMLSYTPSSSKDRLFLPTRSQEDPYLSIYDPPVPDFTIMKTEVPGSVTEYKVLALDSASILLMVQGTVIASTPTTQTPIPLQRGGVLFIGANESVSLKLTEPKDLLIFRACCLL

inhibition, active:
COc1cc(CNc2ccc3[nH]c(=O)[nH]c3c2)ccc1OCC(=O)NC(C)(C)C 82.4%, CCC(NC(C)C)C(O)c1ccc(O)c(O)c1 (centres undefined) 57.9%, CC1CCCN(CCC(=O)c2ccc(Br)cc2)C1 (centres undefined) 60.1%, Oc1ccc2ccccc2c1C=Nc1ccc(Cl)cn1 56.1%

inhibition, inactive:
c1ccc2[nH]c(N3CCOCC3)nc2c1 -5%, O=C(O)CC(=O)Nc1ccccc1C(=O)O 0.5%, CN(C)S(=O)(=O)c1cccc(C(=O)NCCc2ccccc2)c1 3.3%, CCCCS(=O)(=O)Nc1ccc2cn[nH]c2c1 10%, CC1(O)C(=O)c2ccccc2N(c2ccccc2)C1=O (centres undefined) -6.5%, COc1ccc(NC(C)C(=O)N/N=C/c2cc(Br)ccc2OC)cc1 (centres undefined) 11.5%, COc1ccc(OCC(=O)N/N=C(\C)c2cc3ccccc3o2)cc1 4.9%, O=C1OC(Nc2ccc(F)cc2F)c2ccccc21 (centres undefined) -10.1%, Cc1c(Br)c([N+](=O)[O-])nn1CC(=O)NCc1ccccc1 1.2%, CC(NC(=O)COC(=O)c1ccco1)c1ccccc1 (centres undefined) 6.4%, CN1C(=O)/C(=C/C=C2\SCCN2C)N(C)C1=S 45.3%, CCOC(=O)NC(=O)CSc1ccccn1 2.1%, N#CC(=C1CCCC1)c1nc(-c2cc3ccccc3oc2=O)cs1 1.4%, O=C(N/C(=C\c1cccnc1)C(=O)N1CCOCC1)c1ccco1 -15.9%, CCNS(=O)(=O)c1ccc(NC(=S)NCc2ccco2)cc1 35.3%, Cc1ccccc1-n1nnnc1SCc1ncc(-c2ccccc2)o1 5.3%, COc1cc(C2NC(=O)NC(c3ccccc3)=C2C(C)=O)ccc1OCC#N (centres undefined) 20.2%, Clc1ccc(C2=CC(c3ccco3)n3ncnc3N2)cc1 (centres undefined) -12.4%, CCCn1c(=O)c2ccccc2n2c(SCCOc3ccc(C)cc3)nnc12 12.7%, Cc1cc(N/N=C/c2ccc(Cl)cc2)nc(NCc2ccccc2)n1 21.7%
